Drawing on PubChem BioAssay (EPA / NIEHS), this text covers outcome and AC50 for 16 compounds.

Results filed as inconclusive are left out. The source made the active and inactive calls. The calls were made as follows: active = hit-call score of the fitted dose curve at least 0.9, where 1 is the maximum; inconclusive = response in the unintended direction; inactive = score below 0.9.

For this assay, the target named is human Neurokinin, NK2 Receptor, TACR2 (gene 6865) (UniProt P21452). Put plainly: NVS_GPCR_hNK2: NovaScreen (NVS) G Protein-Coupled Receptor Assay for human Neurokinin, NK2 Receptor (AID 2283278).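 Also: actives reduce bound radioligand signal relative to DMSO baseline.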 How it is done: NVS_GPCR_hNK2 is a biochemical, single-readout assay that uses extracted gene-proteins from CHO in a cell-free assay. Measurements were taken 4 hours after chemical dosing in a 96-well plate.NVS_GPCR_hNK2 is one of one assay component(s) measured or calculated from the NVS_GPCR_hNK2 assay. It is designed to make measurements of radioligand binding, a form of binding reporter, as detected with scintillation counting signals by Filter-based radiodetection technology.Data from the assay component NVS_GPCR_hNK2 was analyzed into 1 assay endpoint. This assay endpoint, NVS_GPCR_hNK2, was analyzed in the positive analysis fitting direction relative to DMSO as the negative control and baseline of activity. Using a type of binding reporter, loss-of-signal activity can be used to understand changes in the binding as they relate to the gene TACR2. Furthermore, this assay endpoint can be referred to as a primary readout, because the performed assay has only produced 1 assay endpoint. To generalize the intended target to other relatable targets, this assay endpoint is annotated to the gpcr intended target family, where the subfamily is rhodopsin-like receptor.
Chain of human Neurokinin, NK2 Receptor, TACR2 (gene 6865) (P21452 whole entry, looked up): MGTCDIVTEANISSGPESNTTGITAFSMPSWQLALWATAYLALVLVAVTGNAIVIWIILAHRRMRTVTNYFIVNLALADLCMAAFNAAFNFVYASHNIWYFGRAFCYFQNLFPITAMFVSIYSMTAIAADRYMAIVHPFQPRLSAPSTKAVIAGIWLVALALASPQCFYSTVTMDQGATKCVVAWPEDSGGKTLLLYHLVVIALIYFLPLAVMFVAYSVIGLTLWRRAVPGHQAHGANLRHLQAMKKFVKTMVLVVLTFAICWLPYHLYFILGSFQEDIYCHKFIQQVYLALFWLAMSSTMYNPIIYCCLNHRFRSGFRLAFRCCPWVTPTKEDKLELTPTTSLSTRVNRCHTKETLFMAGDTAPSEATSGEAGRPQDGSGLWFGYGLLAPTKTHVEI
Binding assays used specific radioligands (tritiated, iodinated) with non-radioactive competitive displacement ligands in agonist or antagonist protocols (as indicated) and various reference compounds and inhibitors to titrate specific binding to receptors and transporters. Most enzyme assays (CYPs, kinases, phosphatases, proteases, HDACs) used recombinant protein and specific substrates (fluorescence mostly, some colorimetric and radioactive) and inhibitors, followed by a biochemical separation of substrate and product. All assays for the biochemical HTS were initially run in duplicate at a single concentration (10 uM for CYP450 assays and 25 uM for all others). […] Each assay was run with positive and negative controls, and concurrent controls on every plate. The follow-up (secondary) screen tested active chemical-pairs in concentration series, as well as a few additional assays not tested in the primary screen, some selected negative inactives, and several cases re-run in the concentration series for confirmatory purposes.
Regarding `O=CCCCC=O`, the compound was classed as inactive.
Consider `CCN(CC)C(=O)c1cc(S(=O)(=O)Cc2ccccc2)c(N2CCC(c3ccccc3)CC2)cc1N(CC)CCN(C)C`, for which the AC50 was 4.95 µM (active).
Turning to `COc1cc(C(=O)NC2CCN(C)CC2)ccc1Nc1ncc2c(n1)N(C1CCCC1)CC(F)(F)C(=O)N2C`, the compound was called inactive.
As to `CC1(C)NC(=O)N(c2ccc([N+](=O)[O-])c(C(F)(F)F)c2)C1=O`, the result was inactive.
Consider `CN(C)c1ccc(C(=C2C=CC(=[N+](C)C)C=C2)c2ccc(N(C)C)cc2)cc1`, for which the AC50 is 3.82 µM (active).
`CN(C)C(=O)C1(N2CCCCC2)CCN(CC[C@@]2(c3ccc(Cl)c(Cl)c3)CN(C(=O)c3ccccc3)CCO2)CC1`: the compound was called inactive.
On to `CCCCCCCCCCCC[N+](C)(C)C`, for which the AC50 is 18.6 µM (active).
As for `Cc1cc(F)ccc1-c1cc(N2CC[C@@H](O)[C@H]2CO)ncc1N(C)C(=O)C(C)(C)c1cc(C(F)(F)F)cc(C(F)(F)F)c1`, the AC50 was 0.181 µM (active).
Consider `CCCOC(=O)c1cc(O)c(O)c(O)c1`, for which the call was inactive.
Turning to `CCCCCCCCOC(=O)c1cc(O)c(O)c(O)c1`, the half-maximal activity concentration (AC50) is 7.2 µM (active).
For the compound `Cc1oc2c(NC(=O)c3c(Cl)cccc3Cl)cccc2c1C(C)(C)O`, the outcome was inactive.
In the case of `O=C1c2ccccc2C(=O)N1CCc1noc(-c2ccc(CN3CCCCCC3)s2)n1`, the AC50 was 12.3 µM (active).
For `O=c1[nH]sc2ccccc12`, the concentration at half-maximal activity (AC50) was 0.38 µM (active).
In the case of `CN(C[C@@H](CC[N+]12CCC(C3CCCCC3)(CC1)CC2)c1ccc(Cl)c(Cl)c1)C(=O)c1cc(C(F)(F)F)cc(C(F)(F)F)c1`, the AC50 was 0.0311 µM (active).
For the compound `CCOC(=O)O[C@H](C)OC(=O)c1ccc2c(c1)cc(C(=O)NC1CCN(C(C)C)CC1)n2Cc1cc(-c2ccc(Cl)s2)on1`, the AC50 was 3.38 µM (active).
In the case of `NCc1cccc(C2CCN(C(=O)c3ccc(C#Cc4ccccc4F)o3)CC2)c1`, the AC50 was 2.9 µM (active).
